KLF5 inh = KLF5 expression inhibitors, primary screen, DLD-1 cells, luminescence. AID 1700, 2009. DLD-1 KLF5 promoter-luciferase reporter. 290,000 tested, 0.23% active. inhibition, % at 5 µM;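 active = inhibition above a per-plate limit of that plate's mean compound inhibition plus 3 SD, cut at about 60% in these data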;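 note: higher means less KLF5 promoter-driven luciferase light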
IEC-6 tox-1 = cytotoxicity in IEC-6 intestinal epithelial cells, primary screen, cytotoxicity control for KLF5 inhibitor project, cell-based, luminescence | 290,000 tested, 0.78% active | inhibition, % at 5 µM | IEC-6 cytotoxicity, luminescence viability
BaF3 parental = parental Ba/F3 cell viability inhibition, counter-screen for JAK2V617F inhibitor project, murine pro-B, CellTiter-Glo luminescence | CellTiter-Glo ATP luminescence | inhibition, % at 5.6 µM | 220,000 tested, 1.1% active;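 active = inhibition above a per-campaign cutoff, the mean inhibition of all tested compounds plus 3 SD, cut at about 27% in these data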
Ba/F3 V617F tox = reduced viability of JAK2V617F-dependent Ba/F3 cells, primary screen, JAK2V617F inhibitor project, cell-based, Ba/F3 EpoR-JAK2V617F, luminescence; ATP luminescence; inhibition, % at 5.6 µM; 220,000 tested, 1.1% active;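 active = inhibition above the campaign mean plus 3 SD over all tested compounds, cut at about 24% in these data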;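 note: cytokine-independent growth of Ba/F3 cells driven by EpoR plus mutant JAK2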
APP 5UTR inh = inhibitors of APP translation via 5'UTR reporter, primary screen, APP 5'UTR luciferase, SH-SY5Y cells | SH-SY5Y APP 5'UTR-luciferase reporter, luminescence | AID 1285, 2008 | 190,000 tested, 0.82% active | inhibition, % at 2 µM;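 active = inhibition above a set limit, derived from the sample mean plus 3 SD, cut at about 45% in these data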
BaF3 parental 2 = parental Ba/F3 cell viability inhibition, counter-screen for JAK2V617F inhibitor project, murine pro-B, CellTiter-Glo luminescence; shares compounds with Ba/F3 V617F tox; cells kept alive by added IL-3; inhibition, % at 5.6 µM; 580 tested, 31% active;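 active = cell growth inhibition above the hit limit set in the earlier mutant JAK2 cell screen, cut at about 27% in these data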
JAK2V617F confrm = viability loss in Ba/F3 EpoR-JAK2V617F cells, confirmation, JAK2V617F inhibitor project, cell-based, luminescence, triplicate | 580 tested, 66% active | CellTiter-Glo luminescence | AID 1521, 2009 | shares compounds with Ba/F3 V617F tox | inhibition, % at 5.6 µM;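 active = mean inhibition above the hit cutoff derived in the earlier primary screen, cut at about 25% in these data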;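 note: higher means lower luminescence from reduced cell ATP and viability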
KLF5 confirm = KLF5 expression inhibitors, confirmation, DLD-1 cells, luminescence; shares compounds with KLF5 inh; DLD-1 KLF5 promoter firefly luciferase reporter; inhibition, % at 4 µM; 610 tested, 79% active;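 active = inhibition above a set limit taken from the earlier primary screen, cut at about 63% in these data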
IEC-6 tox-2 = cytotoxicity in rat IEC-6 cells, cytotoxicity control for KLF5 inhibitor project, cell-based, luminescence, triplicate | shares compounds with KLF5 inh | IEC-6 rat intestinal cells, viability luminescence | inhibition, % at 4 µM | 610 tested, 56% active; in the data active = inhibition above about 23%;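 note: cells exposed to compounds for 48 hours before viability read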
IEC-6 cytotox cf = cytotoxic compounds in IEC-6 epithelial cells, confirmation, cytotoxicity control, cell-based, luminescence. shares compounds with IEC-6 tox-1. IEC-6 rat intestinal epithelial viability. inhibition, % at 5 µM. 1,900 tested, 63% active
Of the large screens only hits and unclear results are named; the others gave an inactive call (follow-up assays come after a bar, where shown). Hits are enriched below; roughly 1.8% of the tested compounds scored in any of these assays. Cut-off read from the data, not from the text of the source, unless noted: active = inhibition above about 22%; inactive = the rest.

O=C(N/N=C/c1cc([N+](=O)[O-])ccc1O)c1cccc2cc[nH]c12	Ba/F3 V617F tox 33.9 (no result: APP 5UTR inh) | BaF3 parental 2 inactive | JAK2V617F confrm 28.4
C=CCn1c(SCC(=O)c2ccc(O)c(O)c2)nnc1-c1ccccc1OC	Ba/F3 V617F tox 34.4 | BaF3 parental 2 inactive | JAK2V617F confrm inactive
COc1cc(C)c(C(C)C)cc1S(=O)(=O)n1cnc(C)c1	IEC-6 tox-1 36, Ba/F3 V617F tox 63 | BaF3 parental 2 61 | JAK2V617F confrm 92 | IEC-6 cytotox cf 51
COc1ccc(-c2ccccc2NC(=O)C2CCCN(Cc3ccc(C)o3)C2)cc1 (stereo unspecified)	none (no result: BaF3 parental, Ba/F3 V617F tox, APP 5UTR inh)
COc1ccc(-c2c[n+]3c(n2-c2c(C)n(C)n(-c4ccccc4)c2=O)CCCCC3)cc1	none
CS(=O)(=O)c1nc(-c2ccco2)cc(C(F)(F)F)n1	IEC-6 tox-1 25, Ba/F3 V617F tox 42 | BaF3 parental 2 inactive | JAK2V617F confrm 70 | IEC-6 cytotox cf 36
CCN(CC)S(=O)(=O)c1ccc(N/N=C/c2ccc(O)cc2O)nc1	KLF5 inh 72, Ba/F3 V617F tox 50, APP 5UTR inh 81 | BaF3 parental 2 83 | JAK2V617F confrm 93 | KLF5 confirm 81 | IEC-6 tox-2 inactive
Cc1cc2c(cc(C(=O)OCC(=O)NCc3cccs3)n2C(C)C)o1	IEC-6 tox-1 77, Ba/F3 V617F tox 37, APP 5UTR inh 75 | BaF3 parental 2 41 | JAK2V617F confrm 90 | IEC-6 cytotox cf 55
COc1cccc(N(C(=O)CCl)C(C(=O)NCCc2ccccc2)c2cccs2)c1 (stereo unspecified)	IEC-6 tox-1 87, Ba/F3 V617F tox 99 | BaF3 parental 2 inactive | JAK2V617F confrm 99 | IEC-6 cytotox cf 41
NC(=O)c1cc2c3ccccc3ccn2c1-c1ccccc1	IEC-6 tox-1 38, Ba/F3 V617F tox 70 (no result: APP 5UTR inh) | BaF3 parental 2 63 | JAK2V617F confrm 95 | IEC-6 cytotox cf 61
NS(=O)(=O)c1ccc(Oc2ccc(S(N)(=O)=O)cc2)cc1	none
FC(F)(F)c1cccc(-n2cc(-c3ccccc3)[nH]c2=S)c1	none (no result: BaF3 parental, Ba/F3 V617F tox, APP 5UTR inh)
C/C(=N\N=C(N)N)c1cc(Cl)ccc1Cl	IEC-6 tox-1 31, Ba/F3 V617F tox 44 | BaF3 parental 2 inactive | JAK2V617F confrm inactive | IEC-6 cytotox cf inactive
COc1ccccc1C(=O)NCCN=C1NS(=O)(=O)c2ccccc21	none (no result: BaF3 parental, Ba/F3 V617F tox, APP 5UTR inh)
N#CC1=C2SCN(c3ccccc3)CN2C(=O)CC1c1cccs1 (stereo unspecified)	none
COc1ccc(N(C(=O)CCl)C(C(=O)NCCc2ccccc2)c2cccs2)cc1Cl (stereo unspecified)	IEC-6 tox-1 78, Ba/F3 V617F tox 101 | BaF3 parental 2 inactive | JAK2V617F confrm 99 | IEC-6 cytotox cf 42
O=C(NNC(=O)c1ccccc1OCc1ccccc1Cl)c1csc(N2CCOCC2)n1	none (no result: BaF3 parental, Ba/F3 V617F tox, APP 5UTR inh)
O=C(COc1cccc2ccccc12)N/N=C/c1ccccc1OCc1ccc(C(=O)O)cc1	none
CC(=O)c1cc(CCC(=O)NC2CCCCCC2)oc1C	none (no result: BaF3 parental, Ba/F3 V617F tox, APP 5UTR inh)
O=C1N(c2ccccc2)C[C@@H]2C[C@@H](c3cc4ccccc4o3)N3CCC[C@@]123	IEC-6 tox-1 38, Ba/F3 V617F tox 101, APP 5UTR inh 95 | BaF3 parental 2 107 | JAK2V617F confrm 99 | IEC-6 cytotox cf 97
Cc1nn2c(NCc3ccccn3)c3c(nc2c1-c1ccccc1)CCC3	IEC-6 tox-1 95, Ba/F3 V617F tox 48 (no result: APP 5UTR inh) | BaF3 parental 2 inactive | JAK2V617F confrm 59 | IEC-6 cytotox cf inactive
Cc1nc(COC(=O)c2c(C)nn(-c3ccccc3)c2C)cs1	none
CCc1nnc(N/N=C/c2ccccc2Cl)n1N	IEC-6 tox-1 100, Ba/F3 V617F tox 25 | BaF3 parental 2 inactive | JAK2V617F confrm inactive | IEC-6 cytotox cf inactive
CC(C)c1ccc(-c2nn(-c3ccccc3)cc2C2C(C#N)=C(N)OC3=C2C(=O)CC(C)(C)C3)cc1 (stereo unspecified)	none
CCN1CCN(C(=O)c2ccc(Cl)c(S(=O)(=O)N3CCCCC3)c2)CC1	none (no result: BaF3 parental, Ba/F3 V617F tox, APP 5UTR inh)
CCC(C)[C@H](NC(=O)Nc1ccccc1F)C(=O)O (stereo partly specified)	none (no result: APP 5UTR inh)
COc1ccc(C(NC(=O)C(C)C)c2ccc3cccnc3c2O)cc1 (stereo unspecified)	KLF5 inh 85, IEC-6 tox-1 22, BaF3 parental 54, Ba/F3 V617F tox 74 (no result: APP 5UTR inh) | KLF5 confirm 87 | IEC-6 tox-2 52 | IEC-6 cytotox cf 66
BrC(=C\c1ccccc1)/C=N/n1cnnc1	IEC-6 tox-1 75, Ba/F3 V617F tox 65, APP 5UTR inh 79 | BaF3 parental 2 55 | JAK2V617F confrm 96 | IEC-6 cytotox cf 26
O=C(CCC1CCCCC1)NCc1ccccn1	none
CC1=Nc2cc(C(=O)O)ccc2Sc2ccc(Br)cc21	none
Cc1cc(CN2CCCCC2C(=O)Nc2ccc(Oc3cccnc3)cc2)oc1C (stereo unspecified)	none (no result: BaF3 parental, Ba/F3 V617F tox, APP 5UTR inh)
CCC(=O)N1CCN(c2ccc(NC(=O)c3ccc([N+](=O)[O-])o3)cc2)CC1	IEC-6 tox-1 97, Ba/F3 V617F tox 34, APP 5UTR inh 48 | BaF3 parental 2 45 | JAK2V617F confrm 95 | IEC-6 cytotox cf 51
CC[n+]1ccc(C)c2cc(P(=O)(c3ccccc3)c3ccccc3)ccc21	none
Cc1cc2[nH]c3c(c[n+](C)c4ccccc34)c2cc1C	IEC-6 tox-1 65, Ba/F3 V617F tox 33, APP 5UTR inh 83 | BaF3 parental 2 inactive | JAK2V617F confrm 92 | IEC-6 cytotox cf 55
COc1ccc(OC)c2c1C(=O)C(Cl)=C(Cl)C2=O	IEC-6 tox-1 86, Ba/F3 V617F tox 66 (no result: APP 5UTR inh) | BaF3 parental 2 84 | JAK2V617F confrm 92 | IEC-6 cytotox cf 63
COc1ccc(-c2cc3nc(C)n(N)c(=O)c3s2)cc1	KLF5 inh 96, Ba/F3 V617F tox 41 (no result: APP 5UTR inh) | BaF3 parental 2 56 | JAK2V617F confrm 40 | KLF5 confirm 109 | IEC-6 tox-2 36
Cc1ccc(-c2c(C(=O)N/N=C/c3ccsc3)nnn2-c2nonc2N)cc1	none (no result: BaF3 parental, Ba/F3 V617F tox, APP 5UTR inh)
O=C(COc1ccccc1-c1ccccc1)N/N=C/c1cccc2ccccc12	APP 5UTR inh 95

Bioassay records deposited in PubChem by several laboratories.
